Test results reported in PubChem BioAssay (NCATS).
“And” between values parts separate entries of the source, which are not always exact repeats. Equal entries are not always repeated. Results filed as inconclusive are left out. The source made the active and inactive calls. Unless noted, calls follow the shape of the dose curve; as a rule, active = well fitted curve in the direction sought with a large enough effect; inconclusive = small, poorly fitted or top-dose-only effect, or another doubt; inactive = no such curve, though single readings can be large; an effect the other way counts as inactive or inconclusive.

How the values were obtained:
[1] = Quantitative high throughput screen for delayed death inhibitors of the malarial parasite plastid, 48 hour incubation (AID 488752); also: nearly all actives have a fitted effect of over 65% in size; also: potency is read from the fitted curve at half-maximal effect
How it was run: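 Erythrocytes infected with P. falciparum carrying an integrated firefly luciferase reporter (2% hematocrit, 0.1% parasitemia final) were exposed to compounds in RPMI 1640/0.5% Albumax for 48 h at 37 C, 5% CO2. Growth inhibition was scored as reduced luminescence.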

[2] = target: Thioredoxin reductase 1, cytoplasmic (Rattus norvegicus) (UniProt O89049); assay: qHTS Assay for Substrates of Mammalian Selenoprotein Thioredoxin Reductase 1 (TrxR1) (AID 488772);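 also: NADPH fluorescence in the first read after selenite addition and not the 8 min delta; series mostly up to about 57 µM; 0% is about no effect; a drop in NADPH fluorescence below the no-compound background marks a TrxR1 substrate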
Thioredoxin reductase 1, cytoplasmic (Rattus norvegicus), sequence (O89049 whole entry, looked up): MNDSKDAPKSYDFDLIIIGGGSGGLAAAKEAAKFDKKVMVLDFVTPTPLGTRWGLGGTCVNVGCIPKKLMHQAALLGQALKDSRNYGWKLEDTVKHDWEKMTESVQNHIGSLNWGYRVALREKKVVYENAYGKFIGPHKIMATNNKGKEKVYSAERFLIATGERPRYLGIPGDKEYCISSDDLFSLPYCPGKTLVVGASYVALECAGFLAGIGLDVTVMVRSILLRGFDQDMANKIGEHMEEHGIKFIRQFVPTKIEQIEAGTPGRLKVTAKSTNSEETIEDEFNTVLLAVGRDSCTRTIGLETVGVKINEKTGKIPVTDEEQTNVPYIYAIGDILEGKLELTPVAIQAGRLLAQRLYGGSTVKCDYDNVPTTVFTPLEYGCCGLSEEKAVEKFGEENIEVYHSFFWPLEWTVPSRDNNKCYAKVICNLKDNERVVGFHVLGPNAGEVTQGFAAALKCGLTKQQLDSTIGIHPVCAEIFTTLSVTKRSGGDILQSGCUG
How it was run: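 Quantitative HTS in Tris-HCl buffer at pH 7.5 with EDTA and Tween-20, using rat TrxR1, 400 uM NADPH and 400 uM selenite (final). A fall in initial NADPH fluorescence relative to background marked substrate behaviour.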

[3] = target: M-phase phosphoprotein 8 (Homo sapiens) (UniProt Q99549); assay: qHTS Validation Assay for Inhibitors for MPP8 Chromodomain Interactions with Methylated Histone Tails (AID 488949); also: nearly all actives have a fitted effect of over 55% in size; also: potency is read from the fitted curve at half-maximal effect
M-phase phosphoprotein 8 (Homo sapiens), sequence (Q99549 whole entry, looked up): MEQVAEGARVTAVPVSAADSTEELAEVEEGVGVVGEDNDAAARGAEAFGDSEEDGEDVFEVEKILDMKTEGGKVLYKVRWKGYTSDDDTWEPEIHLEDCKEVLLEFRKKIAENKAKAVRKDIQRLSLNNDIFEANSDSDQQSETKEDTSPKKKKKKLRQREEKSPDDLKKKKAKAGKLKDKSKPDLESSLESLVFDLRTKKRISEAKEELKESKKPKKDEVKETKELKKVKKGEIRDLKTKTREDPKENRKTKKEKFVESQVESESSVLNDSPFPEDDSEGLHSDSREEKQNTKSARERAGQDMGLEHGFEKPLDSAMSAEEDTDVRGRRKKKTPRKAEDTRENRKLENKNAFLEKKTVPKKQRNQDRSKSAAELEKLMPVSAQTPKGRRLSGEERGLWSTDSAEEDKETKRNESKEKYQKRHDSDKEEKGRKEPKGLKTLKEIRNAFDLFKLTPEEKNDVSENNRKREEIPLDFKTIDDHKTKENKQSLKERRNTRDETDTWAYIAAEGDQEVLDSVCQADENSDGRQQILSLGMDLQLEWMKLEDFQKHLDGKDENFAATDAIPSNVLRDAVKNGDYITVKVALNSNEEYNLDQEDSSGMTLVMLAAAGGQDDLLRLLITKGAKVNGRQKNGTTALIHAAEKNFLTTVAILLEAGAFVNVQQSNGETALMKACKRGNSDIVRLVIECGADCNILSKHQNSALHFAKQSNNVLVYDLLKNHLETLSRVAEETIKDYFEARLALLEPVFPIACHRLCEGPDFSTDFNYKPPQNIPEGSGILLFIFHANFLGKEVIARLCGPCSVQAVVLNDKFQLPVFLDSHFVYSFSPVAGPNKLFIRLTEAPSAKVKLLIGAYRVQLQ
How it was run: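 Disruption of the preformed MPP8–trimethyl-H3K9 peptide complex (both 50 nM, 30 min, RT) is measured after 30 min compound exposure, using AlphaScreen proximity beads; aurintricarboxylic acid titration serves as plate control.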

[4] = target: Methanococcus maripaludis chaperonin (MmCpn) (UniProt Q6LX38); assay: High-Throughput Screening for Modulators of Cytosolic Chaperonin Activity: MmCpn Primary Screen (AID 488978);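 also: 50 nM MmCpn enzyme hydrolysing 30 µM ATP at 37 °C; 0% is about no effect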
How it was run: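 Measures ATPase turnover of the M. maripaludis chaperonin (50 nM final) against 30 uM ATP over 10 min at 37C, with compound added 5 min beforehand at room temperature. ADP is quantified by HTRF immunodetection.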

[5] = target: Transient receptor potential cation channel subfamily V member 1 (Homo sapiens) (UniProt Q8NER1); assay: HTS Assay for Compounds that Act as Enhancers of the Vanilloid Receptor 1 (AID 488979); also: 0% is about no effect
How it was run: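 TRPV1-expressing cells loaded with Fluo-8 calcium dye; compounds added and calcium influx read kinetically for 3 min (agonist phase), then capsaicin at EC20 added and read 2 min more for enhancement. Fluorescence ex 480/em 520 nm.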

[6] = target: Thyrotropin receptor (Homo sapiens) (UniProt P16473); assay: qHTS Assay for Antagonists of the Thyroid Stimulating Hormone Receptor (AID 488980); also: series mostly up to about 58 µM; 0% is about no effect
How it was run: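 Cells expressing human TSHR (HEK293) are dispensed in HBSS/HEPES containing 70 uM RO 20-1724, compound is added, then TSH at EC80 (4 nM final). Antibody in lysis buffer follows, 30 minutes at room temperature before HTRF detection.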

[7] = target: D(1A) dopamine receptor (Homo sapiens) (UniProt P21728); assay: HTS Assay for Allosteric Agonists of the Human D1 Dopamine Receptor: Primary Screen for Agonists (AID 488981); also: 0% is about no effect
D(1A) dopamine receptor (Homo sapiens), sequence (P21728 whole entry, looked up): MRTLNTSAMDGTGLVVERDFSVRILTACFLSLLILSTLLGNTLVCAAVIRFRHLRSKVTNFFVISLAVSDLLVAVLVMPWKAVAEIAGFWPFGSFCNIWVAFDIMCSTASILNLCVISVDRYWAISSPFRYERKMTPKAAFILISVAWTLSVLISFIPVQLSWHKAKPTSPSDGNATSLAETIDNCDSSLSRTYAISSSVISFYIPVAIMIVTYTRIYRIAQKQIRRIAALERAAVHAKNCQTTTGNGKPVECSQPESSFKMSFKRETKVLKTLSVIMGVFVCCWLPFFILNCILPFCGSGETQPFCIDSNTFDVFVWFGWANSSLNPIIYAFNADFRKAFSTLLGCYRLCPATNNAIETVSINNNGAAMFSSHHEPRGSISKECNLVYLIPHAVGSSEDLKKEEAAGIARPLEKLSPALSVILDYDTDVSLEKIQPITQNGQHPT
How it was run: (§1)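 Tetracycline-induced HEK293 T-REx cells force-coupled to calcium signalling were incubated overnight at 30 C and dye-loaded at room temperature. Calcium flux over 180 s after compound addition flagged agonists; a further 180 s read after EC20 dopamine flagged potentiators.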

[8] = target: D(1A) dopamine receptor (Homo sapiens) (UniProt P21728); assay: HTS Assay for Allosteric Agonists of the Human D1 Dopamine Receptor: Primary Screen for Potentiators (AID 488982); also: 0% is about no effect
How it was run: as §1

[9] = target: D(1A) dopamine receptor (Homo sapiens) (UniProt P21728); assay: HTS Assay for Allosteric Agonists of the Human D1 Dopamine Receptor: Primary Screen for Antagonists (AID 488983);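 also: calcium flux response to an EC80 dopamine challenge measured with no-wash dye; nearly all actives have a fitted effect of over 65% in size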; also: potency is read from the fitted curve at half-maximal effect
How it was run: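 Tetracycline-induced HEK293 T-REx cells expressing force-coupled D1 were plated overnight at 30 C, dye-loaded for calcium, and read kinetically. Compounds were pinned in, then an EC80 dopamine challenge followed after 180 s to reveal antagonism.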

[10] = Validation screen for small molecules that induce genotoxicity in human embryonic kidney (HEK293T) cells expressing luciferase-tagged ELG1 (AID 493106); also: 0% is about no effect
How it was run: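 HEK293T cells expressing luciferase-tagged ELG1 were exposed to compound or DMSO vehicle for 16 hr at 37 °C, 5% CO2. Genotoxic stress raises ELG1 levels, so increased luciferase signal after ONE-Glo addition and 30 min at room temperature marks hits.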

[11] = target: ATPase family AAA domain-containing protein 5 (Homo sapiens) (UniProt Q96QE3); assay: Validation screen for small molecules that inhibit ELG1-dependent DNA repair in human embryonic kidney (HEK293T) cells expressing luciferase-tagged ELG1 (AID 493107);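 also: cells co-treated with the DNA-damaging agent 5-fluorouridine alongside compound; series mostly up to about 46 µM; % is scaled to controls: 0 for no effect and ±100 for the full control effect; inhibitors lower the ELG1-luciferase luminescence signal; nearly all actives have a fitted effect of over 70% in size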
ATPase family AAA domain-containing protein 5 (Homo sapiens), sequence (Q96QE3 whole entry, looked up, the tested form may be a part): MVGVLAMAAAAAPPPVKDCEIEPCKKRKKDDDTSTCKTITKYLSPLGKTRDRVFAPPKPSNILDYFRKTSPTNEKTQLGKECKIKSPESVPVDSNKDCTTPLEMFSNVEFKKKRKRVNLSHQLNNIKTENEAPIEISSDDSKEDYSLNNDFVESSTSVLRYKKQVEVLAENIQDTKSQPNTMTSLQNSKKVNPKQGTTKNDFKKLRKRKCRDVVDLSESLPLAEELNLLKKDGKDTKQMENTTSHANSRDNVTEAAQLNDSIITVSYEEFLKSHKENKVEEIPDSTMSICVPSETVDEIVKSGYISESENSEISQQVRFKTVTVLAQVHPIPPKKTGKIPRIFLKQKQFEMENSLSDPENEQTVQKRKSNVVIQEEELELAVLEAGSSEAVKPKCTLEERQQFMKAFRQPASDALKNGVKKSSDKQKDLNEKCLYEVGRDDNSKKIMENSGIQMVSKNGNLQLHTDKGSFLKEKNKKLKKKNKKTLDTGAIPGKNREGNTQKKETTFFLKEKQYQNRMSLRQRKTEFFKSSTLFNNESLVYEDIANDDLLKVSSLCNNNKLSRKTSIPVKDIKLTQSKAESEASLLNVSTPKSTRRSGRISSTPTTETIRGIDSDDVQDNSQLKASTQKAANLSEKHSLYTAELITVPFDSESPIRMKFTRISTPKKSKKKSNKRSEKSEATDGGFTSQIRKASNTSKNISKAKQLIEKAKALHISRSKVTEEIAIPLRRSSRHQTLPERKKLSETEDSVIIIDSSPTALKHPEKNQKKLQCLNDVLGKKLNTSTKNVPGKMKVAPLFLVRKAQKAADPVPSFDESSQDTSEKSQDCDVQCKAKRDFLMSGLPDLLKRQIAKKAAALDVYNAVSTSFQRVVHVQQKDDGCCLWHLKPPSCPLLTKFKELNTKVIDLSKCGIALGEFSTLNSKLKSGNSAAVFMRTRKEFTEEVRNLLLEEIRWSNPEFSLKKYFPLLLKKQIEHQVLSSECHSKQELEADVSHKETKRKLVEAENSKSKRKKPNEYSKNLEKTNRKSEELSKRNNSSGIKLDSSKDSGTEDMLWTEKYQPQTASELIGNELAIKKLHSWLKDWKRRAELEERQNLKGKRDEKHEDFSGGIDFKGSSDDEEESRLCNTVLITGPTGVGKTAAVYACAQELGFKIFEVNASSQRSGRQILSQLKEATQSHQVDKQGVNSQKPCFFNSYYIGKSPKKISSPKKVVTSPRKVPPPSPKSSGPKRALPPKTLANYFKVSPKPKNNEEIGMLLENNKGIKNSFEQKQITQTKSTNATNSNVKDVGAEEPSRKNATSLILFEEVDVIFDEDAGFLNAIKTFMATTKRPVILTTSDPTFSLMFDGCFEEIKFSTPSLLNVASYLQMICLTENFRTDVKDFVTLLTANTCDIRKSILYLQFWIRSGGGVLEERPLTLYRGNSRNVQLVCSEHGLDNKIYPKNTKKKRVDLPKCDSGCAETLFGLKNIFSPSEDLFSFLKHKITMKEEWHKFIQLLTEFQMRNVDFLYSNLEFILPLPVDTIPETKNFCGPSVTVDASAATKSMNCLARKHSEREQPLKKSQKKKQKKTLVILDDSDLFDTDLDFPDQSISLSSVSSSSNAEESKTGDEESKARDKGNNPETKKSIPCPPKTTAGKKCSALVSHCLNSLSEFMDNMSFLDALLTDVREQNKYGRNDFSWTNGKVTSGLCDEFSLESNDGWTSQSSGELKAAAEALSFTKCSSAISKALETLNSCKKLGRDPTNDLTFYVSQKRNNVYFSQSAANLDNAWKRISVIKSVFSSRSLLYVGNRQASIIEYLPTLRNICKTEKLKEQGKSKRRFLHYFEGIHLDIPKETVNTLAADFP
How it was run: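 HEK293T cells expressing luciferase-tagged ELG1 were co-treated with 5-fluorouridine and compound or DMSO for 16 hr at 37 °C, 5% CO2. Luciferase activity was then read with ONE-Glo after 30 min at room temperature; suppressed signal indicates blocked ELG1 function.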

[12] = target: Thyrotropin-releasing hormone receptor (Homo sapiens) (UniProt P34981); assay: qHTS for Small Molecule Agonists and Allosteric Enhancers of Human TRH Receptor: Validation Screen for Agonists (AID 493127;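 active = calcium activation more than 3 SD above the typical response in the agonist read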;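 also: intracellular calcium rise by fluo-8 fluorescence before TRH EC20 addition; 0% is about no effect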); details: TRH receptor agonist cell assay; at 2 µM; stronger effect = higher value
Thyrotropin-releasing hormone receptor (Homo sapiens), sequence (P34981 whole entry, looked up): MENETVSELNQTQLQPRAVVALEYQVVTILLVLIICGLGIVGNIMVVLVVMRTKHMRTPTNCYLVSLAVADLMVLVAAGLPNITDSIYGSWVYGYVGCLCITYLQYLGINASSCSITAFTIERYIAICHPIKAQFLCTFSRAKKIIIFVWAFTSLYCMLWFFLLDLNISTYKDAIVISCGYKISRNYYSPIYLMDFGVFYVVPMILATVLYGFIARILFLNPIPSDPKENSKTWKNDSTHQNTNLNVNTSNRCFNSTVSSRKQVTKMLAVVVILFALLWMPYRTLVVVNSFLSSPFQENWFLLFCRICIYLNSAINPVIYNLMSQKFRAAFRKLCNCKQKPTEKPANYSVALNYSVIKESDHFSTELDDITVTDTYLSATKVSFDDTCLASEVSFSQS
How it was run: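 TRHR-expressing cells were plated overnight in serum-containing medium, then loaded with fluo-8 calcium dye at room temperature for 30 min–1.5 h. After a 10 s baseline, compound was pin-transferred and calcium fluorescence (ex 480/em 530) read kinetically for agonist response.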

[13] = Nrf2 qHTS screen for inhibitors: Validation (AID 493153; active = well fitted inhibition curve with a large enough effect in the main read-out, with a control signal flat, not every such curve was filed as active); details: Potency: luciferase luminescence; viability change: measured here: cytotoxicity max response
How it was run: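 A549 cells carrying an ARE-driven firefly luciferase reporter, in 5% FBS OPTI-MEM, were treated with compounds in concentration-response for 18-24 h at 37°C. Viability was read by CellTiter-Fluor fluorescence, then Nrf2 activity by luciferase luminescence.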

[14] = qHTS for Inhibitors of Cell Surface uPA Generation: Validation Assay (AID 493164);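 also: RAW 264.7 macrophage cells exposed to compound for 18 h; 0% is about no effect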
How it was run: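 RAW 264.7, 4000 cells/well, o/n plating; cpd 7-pt 1:5 dilution 2.45 nM–38.3 uM final; 18 h, 37 C/5% CO2; ATP-Lite, 5 s luminescence exposure.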

[15] = Validation screen for small molecules that induce DNA re-replication in SW480 colon adenocarcinoma cells (AID 504364); also: 0% is about no effect
How it was run: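 SW480 cells seeded at 250 per well were exposed to compound or DMSO for 48 hr at 37 C, 5% CO2, then stained with Hoechst for 40 min. DNA content per nucleus was imaged (405 nm ex, 500-530 nm em).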

[16] = target: Flap endonuclease 1 (Homo sapiens) (UniProt P39748); assay: qHTS Validation Assay for the Inhibitors of Human Flap endonuclease 1 (FEN1) (AID 488816); also: % is scaled to controls: 0 for no effect and ±100 for the full control effect
Flap endonuclease 1 (Homo sapiens), sequence (P39748 whole entry, looked up): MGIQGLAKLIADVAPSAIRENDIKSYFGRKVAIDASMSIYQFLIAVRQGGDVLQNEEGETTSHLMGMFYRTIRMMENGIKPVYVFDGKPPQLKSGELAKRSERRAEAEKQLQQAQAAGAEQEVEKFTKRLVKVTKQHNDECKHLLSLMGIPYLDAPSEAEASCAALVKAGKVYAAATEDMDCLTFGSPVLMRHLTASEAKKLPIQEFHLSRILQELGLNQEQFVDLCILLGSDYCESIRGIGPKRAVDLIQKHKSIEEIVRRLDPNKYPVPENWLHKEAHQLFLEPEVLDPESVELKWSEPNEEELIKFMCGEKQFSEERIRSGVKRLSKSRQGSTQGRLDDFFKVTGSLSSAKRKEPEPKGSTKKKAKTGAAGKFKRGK
How it was run: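 FEN1, dispensed as a 10 nM reagent, was preincubated with pin-transferred compounds for 15 min at room temperature before substrate was added (50 nM final). Plates were read at 0 and 15 min, and a four-parameter Hill equation was fitted to the concentration-response data.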

[17] = target: Chromobox protein homolog 1 (Homo sapiens) (UniProt P83916); assay: qHTS Validation Assay for Inhibitors of HP1-beta Chromodomain Interactions with Methylated Histone Tails (AID 488953); also: nearly all actives have a fitted effect of over 50% in size; also: potency is read from the fitted curve at half-maximal effect
Chromobox protein homolog 1 (Homo sapiens), sequence (P83916 whole entry, looked up): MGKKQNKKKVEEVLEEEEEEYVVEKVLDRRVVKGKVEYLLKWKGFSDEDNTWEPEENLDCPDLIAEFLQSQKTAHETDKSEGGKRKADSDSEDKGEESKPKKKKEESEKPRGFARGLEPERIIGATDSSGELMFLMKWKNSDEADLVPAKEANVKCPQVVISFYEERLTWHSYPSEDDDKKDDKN
How it was run: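 HP1-beta (50 nM) was preincubated 30 min at room temperature with biotinylated H3(1-18)K9me3 peptide (50 nM) in PBS pH 7.4, 0.01% Tween-20, then with compounds 30 min. AlphaScreen signal was read after streptavidin donor/nickel chelate acceptor beads (10 ug/mL final).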

[18] = target: Galactokinase (Homo sapiens) (UniProt P51570); assay: qHTS Validation Assay for Inhibitors of Human Galactokinase (GALK) (AID 493189); also: 0% is about no effect
Galactokinase (Homo sapiens), sequence (P51570 whole entry, looked up): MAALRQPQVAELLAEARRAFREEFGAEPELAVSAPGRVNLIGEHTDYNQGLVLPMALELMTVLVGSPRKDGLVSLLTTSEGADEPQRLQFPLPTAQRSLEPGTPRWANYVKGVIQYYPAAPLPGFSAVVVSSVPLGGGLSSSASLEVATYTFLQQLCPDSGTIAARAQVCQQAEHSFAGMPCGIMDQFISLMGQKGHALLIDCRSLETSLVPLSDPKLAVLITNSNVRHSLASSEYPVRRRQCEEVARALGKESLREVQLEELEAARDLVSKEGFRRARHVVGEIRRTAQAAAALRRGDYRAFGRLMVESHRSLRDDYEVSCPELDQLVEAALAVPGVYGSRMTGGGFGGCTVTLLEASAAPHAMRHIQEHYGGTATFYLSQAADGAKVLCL
How it was run: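 Compounds were pin-transferred into ATP buffer, then GALK-galactose mix was added (final 5 nM enzyme, 100 uM galactose, 35 uM ATP). After 1 h at room temperature, remaining ATP was measured luminescently.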

[19] = target: ATP-dependent 6-phosphofructokinase (Trypanosoma brucei brucei) (UniProt O15648); assay: qHTS Assay to Find Inhibitors of T. brucei phosphofructokinase: hit validation (AID 492961);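 also: luminescence reports ADP formed as PFK phosphorylates fructose-6-phosphate with ATP; series mostly up to about 51 µM; % is scaled to controls: 0 for no effect and ±100 for the full control effect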
How it was run: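 PFK 1.25 nM, F6P 0.5 mM, ATP 0.1 mM, MgCl2 5 mM, 0.1 M TEA pH 8.0, Tween20 0.01%, BSA 0.1%; 45 min RT. ADP-Glo two-step detection, luminescence. qHTS titration; curve fitting with curve-class categorization.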

NC(N)=NCCC[C@H](N)C(=O)O
inactive: Potency [1] | outcome [2] | Potency [3] | Potency [4] | outcome [5] | outcome [6] | Potency [7] | outcome [8] | Potency [9] | Potency [10] | outcome [11] | activation [12] -0.438% | Potency [13] | outcome [14] | outcome [15]
3.44%: viability change [13]

Nc1cc(=O)[nH]c(N)n1
1.17%: viability change [13]
inactive: Potency [1] | outcome [2] | Potency [16] | Potency [3] | Potency [17] | Potency [4] | outcome [5] | outcome [6] | Potency [7] | outcome [8] | Potency [9] | Potency [10] | outcome [11] | activation [12] 1.31% | Potency [13] | outcome [14] | outcome [15]

CC(C)C(=O)c1c(C(C)C)nn2ccccc12
inactive: Potency [1] | outcome [2] | Potency [16] | Potency [3] | Potency [17] | Potency [4] | outcome [5] | Potency [7] | outcome [8] | Potency [9] | Potency [10] | outcome [11] | activation [12] -4.94% | outcome [14] | outcome [15]

CC(CN1c2ccccc2Sc2ccccc21)N(C)C (configuration not stated)
inactive: Potency [1] | outcome [2] | Potency [16] | Potency [4] | outcome [6] | Potency [7] | outcome [8] | Potency [10] | outcome [11] | activation [12] 3.12% | Potency [13] | outcome [14] | outcome [15]
active: Potency [3] 39.8 µM | Potency [17] 39.8 µM | Potency [9] 10 µM
5.51%: viability change [13]

CC1=C(CC(=O)O)c2cc(F)ccc2/C1=C\c1ccc(S(C)(=O)=O)cc1
active: Potency [17] 0.006 µM
inactive: Potency [1] | outcome [2] | Potency [16] | Potency [3] | Potency [4] | outcome [5] | Potency [7] | outcome [8] | Potency [9] | Potency [10] | activation [12] 0% | Potency [13] | outcome [14] | outcome [18] | outcome [15]
-17.2%: viability change [13]

CN1CCN(C2Cc3ccccc3Sc3ccc(Cl)cc32)CC1 (configuration not stated)
-10.9%: viability change [13]
active: Potency [17] 14.1 µM | Potency [9] 0.199 µM
inactive: Potency [1] | outcome [2] | Potency [16] | Potency [3] | Potency [4] | outcome [6] | outcome [8] | Potency [19] | Potency [10] | activation [12] 0.75% | Potency [13] | outcome [14] | outcome [18] | outcome [15]

CCN(CC)CCOC(=O)C1(C2CCCCC2)CCCCC1
-2.64%: viability change [13]
inactive: Potency [1] | outcome [2] | Potency [16] | Potency [3] | Potency [17] | Potency [4] | outcome [5] | outcome [6] | outcome [8] | Potency [10] | outcome [11] | activation [12] -6.69% | Potency [13] | outcome [14] | outcome [15]

C[C@]12CC[C@@H]3c4ccc(O)cc4CC[C@H]3[C@@H]1CCC2=O
inactive: outcome [2] | Potency [16] | Potency [3] | Potency [17] | Potency [4] | outcome [5] | Potency [7] | outcome [8] | Potency [9] | Potency [10] | outcome [11] | activation [12] 0.812% | outcome [14] | outcome [15]

OCCN1CCN(CCCN2c3ccccc3Sc3ccc(Cl)cc32)CC1
-4.58%: viability change [13]
inactive: outcome [2] | Potency [16] | Potency [4] | outcome [6] | outcome [8] | Potency [19] | Potency [10] | outcome [11] | activation [12] 0.75% | Potency [13] | outcome [14]
active: Potency [1] 10.4 µM | Potency [3] 28.2 µM | Potency [17] 31.6 µM | Potency [9] 0.794 µM

CC(C)NC[C@H](O)c1ccc(O)c(O)c1
inactive: Potency [1] | outcome [2] | Potency [16] | Potency [3] | Potency [17] | Potency [4] | outcome [5] | outcome [6] | Potency [7] | Potency [9] | Potency [10] | outcome [11] | activation [12] -0.125% and 0.875% | Potency [13] | outcome [14] | outcome [15]
2.86% and 6.15%: viability change [13]

CC(CN(C)C)CN1c2ccccc2CCc2ccccc21 (configuration not stated)
active: Potency [17] 28.2 µM
inactive: outcome [2] | Potency [16] | Potency [3] | Potency [4] | outcome [6] | Potency [7] | outcome [8] | Potency [10] | outcome [11] | activation [12] 6.88% | outcome [14] | outcome [15]

COc1ccc(Cl)cc1C(=O)NCCc1ccc(S(=O)(=O)NC(=O)NC2CCCCC2)cc1
inactive: Potency [1] | outcome [2] | Potency [16] | Potency [3] | Potency [17] | Potency [4] | outcome [5] | outcome [6] | Potency [7] | outcome [8] | Potency [9] | Potency [10] | outcome [11] | activation [12] 1% | outcome [14] | outcome [15]
